Assay outcomes from PubChem.
HT1080NT lethal = kills 2HG-producing HT-1080-NT fibrosarcoma cells | HT-1080-NT fibrosarcoma viability, CellTiter-Glo ATP luminescence, 48 h | Potency, µM (titrated, usually from 46.1 µM), actives largely listed as cytotoxic | 1.6% of 360,000 active | AID 686970;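 further: NT is the 2HG producing partner of a matched IDH1 knockdown line; nearly all actives have a fitted effect of over 55% in size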
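Luminescent CellTiter-Glo readout after 48 hours of compound exposure at 37 degrees C defined viability of HT-1080-NT cells. Activity was normalized to DMSO wells and cell-free media wells; concentration-response curves were fitted and assigned curve classes.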
TGFb SMAD3 inh = inhibitors of TGF-b signaling; HepG2 CAGA-GFP TGF-b/SMAD3 reporter, GFP fluorescence, 18 h; TGF-beta stimulated, 500 pg/mL final; Potency, µM (titrated, usually from 46.1 µM), actives largely listed as inhibitors; 1.2% of 410,000 active; AID 588855; further: nearly all actives have a fitted effect of over 65% in size
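Using HEPG2 CAGA-GFP reporter cells at 1000 cells/well, we pinned test compounds, stimulated with recombinant TGF-beta (500 pg/mL final) and measured total well GFP after 18 h.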
HepG2 tox = HepG2 cytotoxicity, counter-screen for TGF-b inhibitors; HepG2 CAGA-GFP viability, ATP luminescence, 18 h; Potency, µM (highest dose often 46.1 µM), actives largely listed as cytotoxic; 0.76% of 410,000 active; AID 588856
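CellTiter-Glo luminescence gave cytotoxicity after 18 hours at 37 degrees C. The cells were HepG2 CAGA-GFP in 1% FBS DMEM, stimulated with 500 pg/mL TGF-beta after compound addition. %Activity was normalised to no-cell wells (complete cell-killing) and DMSO (no toxicity), and curves were fitted and classified.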
TDP1 cell noCPT = qHTS for Inhibitors of human tyrosyl-DNA phosphodiesterase 1 (TDP1): qHTS in cells in absence of CPT; Potency, µM (titrated, usually from 46.2 µM), actives largely listed as inhibitors; AID 686978, 2013; DT40 Tdp1-/- hTDP1 cells, no CPT, ATP luminescence, 48 h; 15% of 420,000 active; further: nearly all actives have a fitted effect of over 55% in size
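No-CPT arm: Tdp1-/-;hTDP1 DT40 cells (400/well) plus compounds, incubated ≥48 hr at 37 °C. Readout CellTiter-Glo luminescence.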
HT1080 IDH1KD tx = HT-1080 IDH1 knockdown cell toxicity (counter line); HT-1080 IDH1 knockdown viability, ATP luminescence, 48 h; Potency, µM (titrated, usually from 46.1 µM), actives largely listed as cytotoxic; 2% of 360,000 active; AID 686971
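Knockdown cells (IDH1KD HT-1080) received compounds 2 h after plating at 750 cells/well and were kept 48 h at 37 °C in 5% FBS RPMI. A CellTiter-Glo luminescence read gave % activity for curve fitting.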
TDP1 cell CPT = growth inhibition of DT40 Tdp1-/-;hTDP1 cells with camptothecin (screen for TDP1 inhibitors); chicken DT40 Tdp1-/-;hTDP1 cells + 20 nM CPT, ATP luminescence, 48 h; Potency, µM (titrated, usually from 46.2 µM), most hits filed as inhibitors; 12% of 420,000 active; AID 686979; further: nearly all actives have a fitted effect of over 55% in size
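Chicken DT40 Tdp1-/- cells complemented with human TDP1, 400 cells/well, exposed to compounds plus 20 nM camptothecin for at least 48 h at 37 C; viability read as ATP content by CellTiter-Glo luminescence.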
Of the large screens only hits and unclear results are named; the others gave an inactive call. A selection: hits, their analogues and other compounds. The true share with any hit is near 17%. The call rests on the fitted dose curve; in most records, active means well fitted curve in the direction sought with a large enough effect; inconclusive means small, poorly fitted or top-dose-only effect, or another doubt; inactive means no such curve, though single readings can be large; an effect the other way counts as inactive or inconclusive.

CN(c1ccccc1)c1ccc(/C=C(\C#N)c2nnc3n2CCCCC3)cc1[N+](=O)[O-]	TDP1 cell noCPT 11.6µM, HT1080 IDH1KD tx inconclusive, TDP1 cell CPT 18.4µM
O=C(COc1ccc2c(-c3ccccc3)cc(=O)oc2c1)Nc1ccc(CN2CCOCC2)cc1	TDP1 cell noCPT inconclusive, TDP1 cell CPT 21µM
COc1ccccc1-c1ccnc(-n2ncc(C(=O)NCc3cccc(C)n3)c2C)n1	none (no result: HT1080NT lethal, TGFb SMAD3 inh, HepG2 tox, HT1080 IDH1KD tx)
CC(=O)Nc1cccc(CCc2nc3ccccc3[nH]2)c1	TDP1 cell noCPT 18µM, TDP1 cell CPT inconclusive
O=C(CCN1CCOCC1)N/N=C/c1cc(Br)cc(Br)c1O	HT1080NT lethal inconclusive, TDP1 cell noCPT 18µM, HT1080 IDH1KD tx inconclusive, TDP1 cell CPT 6.5µM
COc1cc(-c2nnc(Sc3ccc(C(F)(F)F)cc3[N+](=O)[O-])o2)cc(OC)c1OC	TDP1 cell noCPT 23µM, TDP1 cell CPT 21µM
CN(CC(=O)Nc1ccc(F)cc1F)S(=O)(=O)c1ccc(C(=O)N2CCOCC2)s1	TDP1 cell CPT inconclusive (no result: HT1080NT lethal, HT1080 IDH1KD tx)
S=c1nc(-c2ccc(Br)cc2)oc2c1CCCC2	TDP1 cell CPT 21µM
CC1CCCN(CCOCCOc2ccc(Cl)cc2Br)C1 (stereo not drawn)	HT1080NT lethal 22µM, TGFb SMAD3 inh inconclusive, TDP1 cell noCPT 18µM, HT1080 IDH1KD tx 11µM, TDP1 cell CPT inconclusive
COc1ccc2nc3n(c(=O)c2c1)-c1cc2ccccc2cc1C(=O)NC3Cc1ccccc1 (stereo not drawn)	TDP1 cell noCPT 21µM, TDP1 cell CPT inconclusive
CCN(CC)c1ccc(NC(=O)c2cccc(C)c2OC)c(C)c1	HT1080NT lethal inconclusive, TDP1 cell noCPT 11µM, HT1080 IDH1KD tx inconclusive, TDP1 cell CPT 13µM
O=C(c1cc(-c2ccncc2)nc2ccccc12)N1CCN(c2ncccn2)CC1	TDP1 cell noCPT inconclusive
COc1cc(C(=O)N(Cc2ccc(N(C)C)cc2)CC2CCCO2)cc(OC)c1OC (stereo not drawn)	TDP1 cell noCPT inconclusive (no result: HT1080NT lethal, HT1080 IDH1KD tx)
Cn1nc(C(C)(C)C)cc1C(=O)N1CCCC(C)(C(=O)NS(=O)(=O)C2CC2)C1 (stereo not drawn)	HT1080NT lethal inconclusive, TDP1 cell noCPT 6.5µM, TDP1 cell CPT 6.5µM
CCn1c(SCc2ccccc2)nnc1-c1nonc1NC(C)=O	none (no result: HT1080NT lethal, HT1080 IDH1KD tx)
Cc1ccc(NC(=O)c2ccc3c(c2)OCO3)cc1S(=O)(=O)N1CCOCC1	TDP1 cell noCPT inconclusive, TDP1 cell CPT inconclusive
O=C(CCNC(=O)c1ccc(Br)cc1)Nc1nc2ccccc2[nH]1	none
O=C(COC(=O)c1ccc2ccccc2n1)NC1CCCCC1	none
NC(=O)c1cccc(Nc2nc(C(N)C3CCCCC3)cs2)n1 (stereo not drawn)	HT1080NT lethal inconclusive, TDP1 cell noCPT inconclusive, TDP1 cell CPT inconclusive
CCN(CC)c1ccc(NC(=O)CN2C(=O)CC(C)(C)S(=O)(=O)c3ccccc32)c(C)c1	TDP1 cell noCPT 16µM, TDP1 cell CPT 15µM
C=CCn1c(C)cc(C(=O)COC(=O)c2cncc(Br)c2)c1C	TDP1 cell noCPT inconclusive, TDP1 cell CPT 18µM
CCCOC(=O)c1c(-c2ccccc2)c(-c2ccccc2)nn(C)c1=O	TDP1 cell noCPT 15µM, TDP1 cell CPT 21µM (no result: HT1080NT lethal, HT1080 IDH1KD tx)
Cc1ccc2nc(NC(=O)CSc3nnc(C)c(=O)n3N)sc2c1	none
O=C(COc1ccc2ccccc2c1)Nc1ccc(O)c(-c2nc3ccccc3o2)c1	TDP1 cell noCPT inconclusive, TDP1 cell CPT inconclusive (no result: HT1080NT lethal, HT1080 IDH1KD tx)
CC(=O)c1nnn(-c2ccc(C)cc2Cl)c1C	none (no result: HT1080NT lethal, HT1080 IDH1KD tx)
CCOc1ccc(NCCC(O)c2ccc(F)cc2)cc1 (stereo not drawn)	none
CN1CCC2(CC1)CCN(C(=O)c1cccc(F)c1)CC2	none (no result: HT1080NT lethal, TGFb SMAD3 inh, HepG2 tox, HT1080 IDH1KD tx)
COc1cc(OC)c(C(=O)OCC(=O)N2CCOCC2)cc1OC	none
O=C(NC1CCCCC1)c1cc2nc(-c3ccco3)cc(C(F)(F)F)n2n1	TDP1 cell noCPT 18µM, TDP1 cell CPT 21µM
O=C(CC1CC2CCC1C2)N1CCN(S(=O)(=O)c2ccc(F)cc2)CC1 (stereo not drawn)	none
O=C1C=C(C2OC(CO)C(O)C2O)C(=O)N1 (stereo not drawn)	TDP1 cell noCPT 6.5µM, TDP1 cell CPT 4.6µM
CCC(C)N(C(=O)c1csnn1)C(C(=O)NC1CCCC1)c1ccccc1F (stereo not drawn)	none
COc1ccc(-c2cnc3c(NC(C)=O)cc(-c4ccc(S(C)(=O)=O)cc4)cn23)cc1OC	TDP1 cell noCPT 18µM, TDP1 cell CPT inconclusive
Cc1ncoc1C(=O)NC1CCCc2c1cnn2-c1ccc(C(C)(C)C)cc1 (stereo not drawn)	HT1080NT lethal inconclusive, TGFb SMAD3 inh inconclusive, TDP1 cell noCPT 7.3µM, HT1080 IDH1KD tx inconclusive, TDP1 cell CPT 7.3µM
COC(=O)C1=C(C)NC2=C(C(=O)c3ccccc32)C1c1cccc(OC)c1 (stereo not drawn)	none
COc1ccccc1CNC(=O)CN1NS(=O)(=O)c2ccccc2C1=O	TDP1 cell noCPT inconclusive
CCOc1ccc(NC(=O)CC2C(=O)N(c3ccc(Cl)cc3)C(=O)N2Cc2cccs2)cc1 (stereo not drawn)	TDP1 cell noCPT 13µM, TDP1 cell CPT inconclusive (no result: HT1080NT lethal, HT1080 IDH1KD tx)
COc1cccc(CNC(=O)c2c(OC)cc(=O)n3c2CCN(C(=O)c2ccc(C)cc2C)CC3)c1	none (no result: HT1080NT lethal, TGFb SMAD3 inh, HepG2 tox, HT1080 IDH1KD tx)
O=C(Cc1ccccc1)Nc1nc2ccccc2[nH]1	TDP1 cell noCPT 7.3µM, TDP1 cell CPT 13µM
Cc1cc(C)n(-c2nc(C)c(C)c(=O)n2CC(=O)Nc2cccc([N+](=O)[O-])c2)n1	TDP1 cell noCPT 16.4µM, TDP1 cell CPT inconclusive (no result: HT1080NT lethal, HT1080 IDH1KD tx)
CC1=NN(c2ccccc2)C(=O)/C1=C/c1c(O)n(-c2ccc(F)cc2)[nH]c1=O	TGFb SMAD3 inh inconclusive
